Results filed as inconclusive are left out. Calls of active or inactive are those of the source. Unless noted, calls follow the shape of the full dose curve.
What was measured:
[1] = Nuclear factor erythroid 2-related factor 2/antioxidant responsive element (Nrf2/ARE) small molecule agonists: qHTS cell viability counter screen in human keratinocytes (AID 1919968; active = well fitted curve in the direction sought with a large enough effect in the repeat runs; an effect the other way counts as inactive or inconclusive; also: nearly all actives have a fitted effect of over 55% in size)
How it was run: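 Viability counter-screen: KeratinoSens reporter cells, DMSO-delivered compounds, 23 h at 37 C, CellTiter-Fluor fluorescence.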

[2] = Nuclear factor erythroid 2-related factor 2/antioxidant responsive element (Nrf2/ARE) small molecule agonists: luciferase reporter gene qHTS assay in human keratinocytes (AID 1919969); also: nearly all actives have a fitted effect of over 35% in size
[3] = target: Gonadotropin-releasing hormone receptor (Homo sapiens) (UniProt P30968); assay: Human gonadotropin-releasing hormone receptor (GnRHR) small molecule agonists, calcium flux assay in GnRHR-HEK293 cells (AID 1920063); also: nearly all actives have a fitted effect of over 35% in size
Gonadotropin-releasing hormone receptor (Homo sapiens), sequence (P30968 whole entry, looked up): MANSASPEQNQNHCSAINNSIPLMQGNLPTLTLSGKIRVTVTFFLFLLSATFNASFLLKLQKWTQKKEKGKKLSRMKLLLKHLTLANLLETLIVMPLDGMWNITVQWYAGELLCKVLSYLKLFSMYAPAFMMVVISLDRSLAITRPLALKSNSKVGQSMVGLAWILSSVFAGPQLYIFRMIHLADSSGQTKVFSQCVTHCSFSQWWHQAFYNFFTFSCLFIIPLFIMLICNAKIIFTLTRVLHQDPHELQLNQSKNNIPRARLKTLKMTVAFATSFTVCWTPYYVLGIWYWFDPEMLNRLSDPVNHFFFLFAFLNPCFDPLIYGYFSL
How it was run: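 Tox21-format agonist screen using human GnRHR-expressing HEK293 cells and a fluorescent calcium dye; kinetic 3-min fluorescence reading after compound addition, 15-point concentration series run in triplicate.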

[4] = target: KiSS-1 receptor (Homo sapiens) (UniProt Q969F8); assay: Human kisspeptin (KISS1R) small molecule agonists, calcium flux assay in KISS1R-HEK293 cells (AID 1920064; active = well fitted curve in the direction sought with a large enough effect in the repeat runs; an effect the other way counts as inactive or inconclusive)
KiSS-1 receptor (Homo sapiens), sequence (Q969F8 whole entry, looked up): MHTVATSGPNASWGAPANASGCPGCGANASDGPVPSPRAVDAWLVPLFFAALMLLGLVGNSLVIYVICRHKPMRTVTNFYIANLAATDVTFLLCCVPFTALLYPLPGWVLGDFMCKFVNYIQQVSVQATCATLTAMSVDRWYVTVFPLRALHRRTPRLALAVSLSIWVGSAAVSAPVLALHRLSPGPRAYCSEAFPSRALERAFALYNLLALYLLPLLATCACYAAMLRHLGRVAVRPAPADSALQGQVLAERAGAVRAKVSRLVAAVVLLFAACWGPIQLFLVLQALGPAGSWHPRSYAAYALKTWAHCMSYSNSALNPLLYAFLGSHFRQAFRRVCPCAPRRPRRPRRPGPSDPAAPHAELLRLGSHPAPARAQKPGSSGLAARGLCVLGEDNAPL
How it was run: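 Intracellular calcium mobilization in KISS1R-HEK293 cells was recorded by fluorescence (Ex/Em 480/540) for 3 min following compound addition to cells pre-loaded 1 h with calcium dye.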

[5] = G protein-coupled receptor (GPCR) small molecule agonists, calcium flux assay: HEK293 wild type cell line counter screen (AID 1920065)
How it was run: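 In this agonist-mode screen, ATP is the positive control and DMSO the vehicle. Cells grow 18 h before a 1 h dye incubation at 37 C; signal is taken at Ex/Em 480/540 over 3 min.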

[6] = p53 small molecule agonists, cell-based qHTS assay with human liver microsomes (AID 1963577);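 also: p53 response element beta-lactamase reporter cells with liver microsomes plus NADPH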
How it was run: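 Metabolically competent format: test substances, human liver microsomes and NADPH (both 0.5 mg/mL final) incubated with p53RE-bla cells 16 h at 37 C. Beta-lactamase reporter signal then quantified by fluorescence.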

[7] = p53 small molecule agonists, cell-based qHTS assay with rat liver microsomes (AID 1963578)
How it was run: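 Each plate received p53RE-bla cells, then compound, then rat liver microsomes and NADPH (both 0.5 mg/mL final). Plates were held 16 h at 37 C, and beta-lactamase activity was detected with LiveBLAzer over 2 h.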

[8] = p53 small molecule agonists, cell-based qHTS assay with human liver microsomes: qHTS cell viability counter screen (AID 1963579); also: nearly all actives have a fitted effect of over 45% in size
How it was run: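 Tox21 library compounds, delivered from DMSO stocks, were tested on p53RE-bla cells together with 0.5 mg/mL human liver microsomes and 0.5 mg/mL NADPH (final) over 16 h at 37 C; CellTiter-Glo luminescence served as the cytotoxicity measure.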

[9] = p53 small molecule agonists, cell-based qHTS assay (AID 1963582; active = well fitted activation curve with a large enough effect in the signal ratio in the repeat runs, not every such curve was filed as active; the % refers to the signal ratio)
How it was run: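 Agonist activity was scored from beta-lactamase FRET fluorescence in p53RE-bla cells treated 16 h at 37 C with compounds in DMSO, substrate incubation being 2 h at room temperature.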

[10] = target: 5-hydroxytryptamine receptor 2A (Homo sapiens) (UniProt P28223); assay: 5-hydroxytryptamine receptor 2A (HTR2A) small molecule antagonists, cell-based qHTS assay (AID 1963586); also: nearly all actives have a fitted effect of over 45% in size
5-hydroxytryptamine receptor 2A (Homo sapiens), sequence (P28223 whole entry, looked up): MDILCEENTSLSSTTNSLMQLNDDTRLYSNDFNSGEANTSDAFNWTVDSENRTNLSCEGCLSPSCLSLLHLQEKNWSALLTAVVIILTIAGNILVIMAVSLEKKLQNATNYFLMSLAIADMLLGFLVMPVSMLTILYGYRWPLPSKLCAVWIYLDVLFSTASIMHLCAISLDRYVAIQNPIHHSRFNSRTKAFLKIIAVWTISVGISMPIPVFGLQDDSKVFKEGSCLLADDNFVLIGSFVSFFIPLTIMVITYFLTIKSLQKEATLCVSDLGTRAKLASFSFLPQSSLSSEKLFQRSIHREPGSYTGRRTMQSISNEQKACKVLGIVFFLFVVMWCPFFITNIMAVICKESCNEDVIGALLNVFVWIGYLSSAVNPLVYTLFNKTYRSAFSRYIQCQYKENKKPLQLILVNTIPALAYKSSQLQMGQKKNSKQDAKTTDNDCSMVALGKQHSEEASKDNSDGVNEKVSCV
How it was run: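 Antagonist-mode intracellular calcium assay: DOI (4 nM) added after 5 min compound pre-incubation at room temperature to dye-loaded HTR2A-CHO cells. Fluorescence followed for 3 min, sampled every second.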

[11] = target: 5-hydroxytryptamine receptor 2A (Homo sapiens) (UniProt P28223); assay: 5-hydroxytryptamine receptor 2A (HTR2A) small molecule agonists, cell-based qHTS assay (AID 1963587); also: nearly all actives have a fitted effect of over 30% in size
How it was run: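 HTR2A-CHO cells, plated 18 h at 37 C/5% CO2, dye-loaded 1 h at 37 C; compounds in DMSO added by pin tool (agonist mode). Intracellular calcium flux read as kinetic fluorescence on FDSS over 2 min at 1 s intervals.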

[12] = target: Muscarinic acetylcholine receptor M1 (Homo sapiens) (UniProt P11229); assay: Cholinergic receptor muscarinic 1 (CHRM1) small molecule antagonists, cell-based qHTS assay (AID 1963588); also: nearly all actives have a fitted effect of over 40% in size
Muscarinic acetylcholine receptor M1 (Homo sapiens), sequence (P11229 whole entry, looked up): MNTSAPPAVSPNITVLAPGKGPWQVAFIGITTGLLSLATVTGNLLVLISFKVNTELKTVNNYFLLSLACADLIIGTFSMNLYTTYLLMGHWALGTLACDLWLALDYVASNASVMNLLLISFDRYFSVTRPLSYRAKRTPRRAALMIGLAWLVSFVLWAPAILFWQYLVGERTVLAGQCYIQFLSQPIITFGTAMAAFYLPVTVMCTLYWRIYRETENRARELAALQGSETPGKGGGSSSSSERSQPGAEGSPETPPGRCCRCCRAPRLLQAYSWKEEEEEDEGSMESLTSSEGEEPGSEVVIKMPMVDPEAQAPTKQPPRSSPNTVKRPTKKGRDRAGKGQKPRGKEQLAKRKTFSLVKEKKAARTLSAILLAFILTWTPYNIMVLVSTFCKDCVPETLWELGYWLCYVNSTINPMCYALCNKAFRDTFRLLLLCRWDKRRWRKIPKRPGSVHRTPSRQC
How it was run: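 CHRM1-CHO calcium-flux assay, antagonist mode. Cells were seeded 18 h, dye-loaded 1 h at 37 C and given compound for 5 min at RT, then acetylcholine was added at 50nM. FDSS fluorescence was read 3 min; 15 concentrations, three runs.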

[13] = target: Muscarinic acetylcholine receptor M1 (Homo sapiens) (UniProt P11229); assay: Cholinergic receptor muscarinic 1 (CHRM1) small molecule agonists, cell-based qHTS assay (AID 1963589); also: nearly all actives have a fitted effect of over 35% in size
How it was run: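 Stable CHRM1-CHO cells (human receptor) were incubated 18 h, dye-loaded for 1 h at 37 C and exposed to test compounds for agonist activity, with calcium-dependent fluorescence followed kinetically.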

[14] = cAMP Responsive Elements (CRE) small molecule antagonists, cell-based qHTS assay (AID 1963591; active = well fitted inhibition curve with a large enough effect in the signal ratio in the repeat runs, not every such curve was filed as active; the % refers to the signal ratio)
How it was run: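 qHTS in CRE-bla HEK 293T cells: compound in DMSO, then 0.25 uM NKH477 (final), 3 h at 37 °C/5% CO2; beta-lactamase FRET read-out after 2 h substrate incubation.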

[15] = target: Beta-2 adrenergic receptor (Homo sapiens) (UniProt P07550); assay: Adrenergic beta2 receptor (ADRB2) small molecule antagonists, cell-based qHTS assay (AID 1963592); also: series mostly up to about 92 µM; nearly all actives have a fitted effect of over 50% in size
Beta-2 adrenergic receptor (Homo sapiens), sequence (P07550 whole entry, looked up): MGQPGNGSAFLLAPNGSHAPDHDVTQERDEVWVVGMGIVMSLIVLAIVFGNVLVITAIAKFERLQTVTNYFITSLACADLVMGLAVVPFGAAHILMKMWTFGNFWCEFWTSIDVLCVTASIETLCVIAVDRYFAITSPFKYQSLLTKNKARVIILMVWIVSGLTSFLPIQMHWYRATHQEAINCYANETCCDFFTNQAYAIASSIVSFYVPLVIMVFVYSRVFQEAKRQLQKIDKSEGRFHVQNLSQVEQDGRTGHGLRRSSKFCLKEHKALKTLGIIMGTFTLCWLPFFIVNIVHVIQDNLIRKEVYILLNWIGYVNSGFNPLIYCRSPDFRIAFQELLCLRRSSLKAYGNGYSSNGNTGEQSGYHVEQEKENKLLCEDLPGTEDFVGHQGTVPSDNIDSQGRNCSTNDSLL
How it was run: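 Cells (CHO, stable ADRB2 overexpression) incubated 18-20hr at 37C; compounds added from DMSO; agonist mix (1nM isoproterenol, 100uM IBMX, 25uM Ro-20-1724) added; 0.5hr RT; d2-cAMP and anti-cAMP-cryptate added; 1hr RT; 665/615 nm read.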

[16] = target: D(2) dopamine receptor (Homo sapiens) (UniProt P14416); assay: Dopamine D2 receptor (DRD2) small molecule agonists, cell-based qHTS assay (AID 1963594); also: nearly all actives have a fitted effect of over 35% in size
D(2) dopamine receptor (Homo sapiens), sequence (P14416 whole entry, looked up): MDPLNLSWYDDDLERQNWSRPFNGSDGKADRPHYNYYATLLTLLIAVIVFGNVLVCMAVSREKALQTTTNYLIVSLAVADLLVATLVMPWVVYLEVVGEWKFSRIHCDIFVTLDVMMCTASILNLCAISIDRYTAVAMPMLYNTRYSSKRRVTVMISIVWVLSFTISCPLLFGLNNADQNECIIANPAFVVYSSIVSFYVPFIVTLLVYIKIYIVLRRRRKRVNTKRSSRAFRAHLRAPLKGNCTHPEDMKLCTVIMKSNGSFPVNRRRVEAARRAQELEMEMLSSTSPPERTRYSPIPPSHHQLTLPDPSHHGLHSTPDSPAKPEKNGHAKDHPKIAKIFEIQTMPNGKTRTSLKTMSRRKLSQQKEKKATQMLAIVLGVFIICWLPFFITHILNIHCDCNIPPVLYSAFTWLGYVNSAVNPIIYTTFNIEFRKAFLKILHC
How it was run: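 HEK293 cells stably expressing DRD2 were cultured 24 h at 37 C, then given Ro20-1724 (0.1 mM final) and compounds for 10 min at room temperature. NKH477 (200nM) was then added for 30 min. cAMP was read by HTRF.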

[17] = target: D(2) dopamine receptor (Homo sapiens) (UniProt P14416); assay: Dopamine D2 receptor (DRD2) small molecule antagonists, cell-based qHTS assay (AID 1963595; active = well fitted inhibition curve with a large enough effect in the signal ratio in the repeat runs, with a control signal flat; the % refers to the signal ratio)
How it was run: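 HEK293 cells stably expressing DRD2 were preincubated with 0.1 mM Ro20-1724, then with compound for 10 min at room temperature. Cells were stimulated with 200 nM NKH477 plus 12 nM quinpirole for 30 min, and cAMP was read by HTRF.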

[18] = cAMP Responsive Elements (CRE) small molecule agonists, cell-based qHTS assay (AID 1963590)
How it was run: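 FRET-based beta-lactamase readout (LiveBLAzer B/G, 2 h RT) quantified CRE activation in HEK 293T CRE-bla cells after 3 h treatment with DMSO-dissolved compounds.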

[19] = target: Beta-2 adrenergic receptor (Homo sapiens) (UniProt P07550); assay: Adrenergic beta2 receptor (ADRB2) small molecule agonists, cell-based qHTS assay (AID 1963593);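 also: CHO cells stably overexpressing human ADRB2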
How it was run: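 CHO cells stably over-expressing ADRB2 were plated overnight at 37C, then dosed with compounds plus a stimulation mix containing 100uM IBMX and 25uM Ro-20-1724 for 0.5hr at room temperature. cAMP was measured by HTRF competition, 1hr.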
% is scaled to controls: 0 for no effect and ±100 for the full control effect.

CO[C@@H]1[C@@H](O[C@@H]2O[C@H](C)[C@@H](O[C@H]3C[C@@](C)(O)[C@@H](O)[C@H](C)O3)[C@H](N(C)C)[C@H]2O)[C@@H](CC=O)C[C@@H](C)[C@@H](O[C@@H]2CC[C@H](N(C)C)[C@@H](C)O2)/C=C/C=C/C[C@@H](C)OC(=O)C[C@H]1OC(C)=O
inactive: Potency [1] | Potency [2] | Potency [3] | Potency [4] | Potency [5] | Potency [6] | Potency [7] | Potency [8] | Potency [9] | Potency [10] | Potency [11] | Potency [12] | Potency [13] | Potency [14] | Potency [15] | Potency [16] | Potency [17]

CC(C)OC(=O)CCCCC(=O)OC(C)C
inactive: Potency [1] | Potency [2] | Potency [3] | Potency [4] | Potency [5] | Potency [6] | Potency [7] | Potency [8] | Potency [9] | Potency [10] | Potency [11] | Potency [12] | Potency [13] | Potency [18] | Potency [14] | Potency [15] | Potency [16] | Potency [17]

CN1CCCC1=O
inactive: Potency [1] | Potency [2] | Potency [3] | Potency [4] | Potency [5] | Potency [6] | Potency [7] | Potency [8] | Potency [9] | Potency [10] | Potency [11] | Potency [12] | Potency [13] | Potency [18] | Potency [14] | Potency [15] | Potency [19] | Potency [16] | Potency [17]

CCCCCC(=O)CC
inactive: Potency [1] | Potency [2] | Potency [3] | Potency [4] | Potency [5] | Potency [6] | Potency [7] | Potency [8] | Potency [9] | Potency [10] | Potency [11] | Potency [12] | Potency [13] | Potency [18] | Potency [14] | Potency [15] | Potency [19] | Potency [17]

CCCCc1ccc(Cl)cc1
inactive: Potency [1] | Potency [2] | Potency [3] | Potency [4] | Potency [5] | Potency [6] | Potency [7] | Potency [8] | Potency [9] | Potency [11] | Potency [12] | Potency [13] | Potency [18] | Potency [14] | Potency [15] | Potency [16] | Potency [17]

Nc1c(NC/C=C\COc2cc(CN3CCCCC3)ccn2)c(=O)c1=O
inactive: activity change, negative = cytotoxicity [1] 1.77% [at 19 µM] | activity, positive = activation [2] -5.23% [at 19 µM] | activity change [3] -0.254% [at 11.8 µM, active compounds read high] | activation [4] 1.38% [at 15.8 µM] | activation [5] 0.206% [at 11.8 µM] | activation [6] -4.01% [at 13.5 µM] | activation [7] 0.229% [at 13.6 µM] | activity change, negative = cytotoxicity [8] 5.4% [at 13.5 µM] | activation [9] -1.45% [at 13.5 µM] | activity, negative = inhibition [10] -23.4% [at 12.7 µM] | activation [11] 1.98% [at 15.9 µM] | activity, negative = inhibition [12] -18.5% [at 12.6 µM] | activation [13] -0.0227% [at 15.8 µM] | activation [18] 0.666% [at 19 µM] | activity change, negative = inhibition [14] -4.15% [at 18.9 µM] | activity change, negative = inhibition [15] 0.774% [at 19 µM] | activation [19] -3.93% [at 19 µM] | activation [16] -7.29% [at 19 µM] | activity change, negative = inhibition [17] 0.891% [at 18.9 µM]

C=CCOCC(CC)(CO)COCC=C
inactive: Potency [1] | Potency [2] | Potency [3] | Potency [4] | Potency [5] | Potency [6] | Potency [7] | Potency [8] | Potency [9] | Potency [10] | Potency [11] | Potency [12] | Potency [13] | Potency [18] | Potency [14] | Potency [15] | Potency [16] | Potency [17]

Reference: PubChem BioAssay (Tox21)
